# TGFb inhibitor: qHTS for Inhibitors of TGF-b. HepG2 CAGA-GFP TGF-b/SMAD3 reporter, GFP fluorescence, 18 h; TGF-beta stimulated, 500 pg/mL final. Potency, µM (titrated, usually from 46.1 µM), for inactives: at the top dose activity, negative = inhibition, usual class: inhibitors. hit rate 1.2% among 410,000. AID 588855, 2011; further: potency means the concentration at half of the fitted maximal effect; on the % scale 0 is the no-effect control and ±100 the full control effect; nearly all actives have a fitted effect of over 65% in size
#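 Using HEPG2 CAGA-GFP reporter cells at 1000 cells/well, we pinned test compounds, stimulated with recombinant TGF-beta (500 pg/mL final) and measured total well GFP after 18 h.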
# S-ASM inh: Inhibitors of Secretory Acid Sphingomyelinase (S-ASM): qHTS | Potency, µM (highest dose often 57.5 µM), inactives show at the highest dose activity change, negative = inhibition, usual class: inhibitors | placental ASM, HMU-PC fluorogenic substrate, 60 min | Sphingomyelin phosphodiesterase (Homo sapiens), P17405 | hit rate 0.006% among 340,000; further: potency means the concentration at half of the fitted maximal effect
# Target sequence (P17405 47-631 limits assumed): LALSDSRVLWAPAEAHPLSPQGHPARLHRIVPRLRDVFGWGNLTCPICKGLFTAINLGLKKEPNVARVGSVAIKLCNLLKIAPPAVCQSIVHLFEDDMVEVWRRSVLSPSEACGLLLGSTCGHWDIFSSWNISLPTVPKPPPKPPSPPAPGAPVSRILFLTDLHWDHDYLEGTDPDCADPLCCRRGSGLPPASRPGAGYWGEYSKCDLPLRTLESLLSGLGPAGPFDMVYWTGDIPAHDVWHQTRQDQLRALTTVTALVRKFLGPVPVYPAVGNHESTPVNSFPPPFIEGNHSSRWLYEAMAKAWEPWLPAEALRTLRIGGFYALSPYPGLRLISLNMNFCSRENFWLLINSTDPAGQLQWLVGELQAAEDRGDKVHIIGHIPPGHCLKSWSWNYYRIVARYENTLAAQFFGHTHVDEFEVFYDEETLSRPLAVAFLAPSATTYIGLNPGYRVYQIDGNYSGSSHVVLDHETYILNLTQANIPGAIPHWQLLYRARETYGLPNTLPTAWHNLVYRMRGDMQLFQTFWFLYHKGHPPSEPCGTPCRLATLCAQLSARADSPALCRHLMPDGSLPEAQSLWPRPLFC
#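 Fluorogenic HMU-PC substrate (9 uM final) is turned over by placental ASM in 60 min at 37 C after a 10 min compound preincubation. Reaction ended by alkaline stop (pH 10), with fluorescence read at 386/447 nm.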
# HepG2 viability: qHTS for Inhibitors of TGF-b: Cytotox Counterscreen | Potency, µM (doses to about 46.1 µM), inactives show top-dose activity change, negative = cytotoxicity, usual class: cytotoxic | hit rate 0.76% among 410,000 | HepG2 CAGA-GFP viability, ATP luminescence, 18 h; further: potency means the concentration at half of the fitted maximal effect
#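 CellTiter-Glo luminescence gave cytotoxicity after 18 hours at 37 degrees C. The cells were HepG2 CAGA-GFP in 1% FBS DMEM, stimulated with 500 pg/mL TGF-beta after compound addition. %Activity was normalised to no-cell wells (complete cell-killing) and DMSO (no toxicity), and curves were fitted and classified.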
# TDP1 cell noCPT: qHTS for Inhibitors of human tyrosyl-DNA phosphodiesterase 1 (TDP1): qHTS in cells in absence of CPT; DT40 Tdp1-/- hTDP1 cells, no CPT, ATP luminescence, 48 h; Potency, µM (titrated, usually from 46.2 µM), without a hit: top-dose activity change, negative = growth inhibition, actives largely listed as inhibitors; hit rate 15% among 420,000; further: potency means the concentration at half of the fitted maximal effect; on the % scale 0 is the no-effect control and ±100 the full control effect; nearly all actives have a fitted effect of over 55% in size
#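 Luminescent ATP content (CellTiter-Glo) served as the growth readout. Knockout chicken DT40 cells expressing human TDP1 were exposed to compounds without camptothecin for a minimum 48 hr at 37 °C.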
# IL1B secr inh: qHTS for Inhibitors of Inflammasome Signaling: IL-1-beta AlphaLISA Primary Screen; THP-1 LPS/ATP IL-1B secretion, AlphaLISA, 16 h; stronger effect = lower value; hit rate 4.7% among 360,000; activity change, % at 57.5 µM; AID 743279, 2014; in the data active means activity change below about -50%; inconclusive means mostly about -30% to -49%; further: on the % scale 0 is the no-effect control and ±100 the full control effect
#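 Secreted IL-1B measured by AlphaLISA bead assay after 16 h compound exposure of THP-1 cells; compounds (final up to 57.5 uM) added 1 h before LPS (250 ng/mL) and ATP (1.25 mM) stimulation; lower signal means less secretion.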
# DT40 TDP1 CPT: qHTS for Inhibitors of human tyrosyl-DNA phosphodiesterase 1 (TDP1): qHTS in cells in presence of CPT; AID 686979, 2013; Potency, µM (doses to about 46.2 µM), without a hit: at the highest dose activity change, negative = growth inhibition, most hits filed as inhibitors; chicken DT40 Tdp1-/-;hTDP1 cells + 20 nM CPT, ATP luminescence, 48 h; hit rate 12% among 420,000; further: potency means the concentration at half of the fitted maximal effect; on the % scale 0 is the no-effect control and ±100 the full control effect; nearly all actives have a fitted effect of over 55% in size
#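 Chicken DT40 Tdp1-/- cells stably complemented with human TDP1 were seeded at 400 cells/well in medium containing 20 nM camptothecin, exposed to pin-transferred compounds, and grown at 37 °C for at least 48 hr. Viability was read as ATP luminescence.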
# An asterisk follows results filed as active; ? = inconclusive; . = not tested or not shown; [ ] = another dose, or the depositor's remark. Rows were chosen to be rich in hits. Some 19% of all compounds tested hit in one or more screens of this group. Unless noted, the call rests on the fitted dose curve; in most records, active means well fitted curve in the direction sought with a large enough effect; inconclusive means small, poorly fitted or top-dose-only effect, or another doubt; inactive means no such curve, though single readings can be large; an effect the other way counts as inactive or inconclusive.
SMILES,TGFb inhibitor,S-ASM inh,HepG2 viability,TDP1 cell noCPT,IL1B secr inh,DT40 TDP1 CPT
CCOC(=O)c1sc(NC(=O)CSC(=S)N2CCN(C)CC2)nc1C,3%,1%,4%,18µM*,?,26µM*
CC1Cc2ccccc2N1C(=O)CSc1nc(-c2ccccc2)cs1 (stereo unspecified),-1%,-7%,-40%,26µM*,-21,?
Cc1ccc2c(c1)C(=O)C(=O)N2Cc1ccc(C(F)(F)F)cc1,16µM*,-5%,18µM*,1µM*,63,0.92µM*
Cc1[nH]c2ccccc2c1/C=C/C(=O)c1ccncc1,13%,-2%,-18%,-21%,-12,-9%
O=C(Cn1c(=O)c2cccn2c2cccnc21)NCc1cccc(F)c1,?,.,-5%,-29%,.,-25%
COc1ccc(/C=C/C(=O)NC(C)C)cc1Br,1%,3%,-2%,-5%,-10,17%
CCc1ccc(NC(=O)Cn2c(=O)n(CCCC(=O)NCCc3ccc(OC)c(OC)c3)c(=O)c3ccccc32)cc1,1%,.,5%,?,.,?
Cc1ccccc1NC(=O)OCc1ccccc1,4%,-6%,2%,7%,?,25%
CC(C)(C)c1csc(NC(=O)c2ccncc2)n1,-37%,2%,-12%,21µM*,19,?
Cc1cc(C)c(OCCOCCN(C)C)c(Br)c1,-5%,1%,-8%,?,0,-1%
Cc1ccc(O)c(-c2cc(C(=O)Nc3ccc(S(=O)(=O)Nc4nc(C)cc(C)n4)cc3)[nH]n2)c1,14%,23%,-26%,-26%,33,1%
COc1ccc(Cl)cc1NC(=O)CSC1=Nc2ccccc2C2=NC(CCC(=O)NCc3ccc(F)cc3)C(=O)N12 (stereo unspecified),-24%,.,-17%,16µM*,.,23µM*
COc1ccc(-c2cn(Cc3ccc(C(N)=O)cc3)c(-c3ccncc3)n2)cc1,-4%,-1%,-44%,-12%,20,-26%
CCCc1cc(C(=O)N/N=C/c2ccc(C)o2)c2ccccc2n1,0%,4%,6%,?,61,?
CCN(Cc1ccccc1)Cc1c(O)ccc2c(=O)c(-c3ccc(Cl)cc3)c(C(F)(F)F)oc12,-2%,.,-8%,-6%,.,-5%
O=C(NC1CCCCC1)C(c1ccccc1F)n1c(=O)c(-c2cc3ccccc3[nH]2)nc2ccccc21 (stereo unspecified),.,.,.,15µM*,65,?
COc1ccccc1NC(=O)N(CCCN1CCOCC1)Cc1cc2cc3c(cc2[nH]c1=O)OCO3,-13%,19%,0%,?,-17,-16%
N#Cc1ccc(-c2ccc(OCC(O)Cn3nnc4ccccc43)cc2)cc1 (stereo unspecified),1%,-15%,-45%,?,-59*,?
Cc1cc(C)c(NC(=O)CSc2nc(=O)n(CCN3CCOCC3)c3c2CCC3)c(C)c1,4%,5%,1%,-3%,5,1%
CC(C)Oc1ccc(C2NC(=O)c3ccccc3O2)cc1 (stereo unspecified),-3%,1%,-1%,-3%,-4,4%
CCc1ccc(S(=O)(=O)NC2CC(C)(C)NC(C)(C)C2)cc1,11%,2%,-15%,-22%,-16,-11%
Cc1ccccc1-n1cc(C(=O)c2cc(Cl)ccc2O)cc(C#N)c1=O,?,-1%,-17%,12µM*,0,?
CCc1ccccc1NC(=O)Cn1c(=O)n(Cc2ccc(OC)cc2)c(=O)c2oc3ccccc3c21,0%,.,-5%,?,.,9.2µM*
COC(=O)[C@@]12CCCCN1[C@H](c1ccc(-c3ccccc3)c(OC)c1)[C@H]1C(=O)N(C)C(=O)[C@H]12,-5%,-12%,9%,13µM*,43,?
CC(=O)c1c(N2CCOCC2)[nH]c(-c2ccccc2)nc1=S,-1%,4%,-3%,?,36,16µM*
SMILES,TGFb inhibitor,S-ASM inh,HepG2 viability,TDP1 cell noCPT,IL1B secr inh,DT40 TDP1 CPT
COc1ccc(-c2c(-c3cc(OC)cc(OC)c3)n(C)c3ccc(-c4ccc(N(C)C)nc4)cc23)cc1,11%,130%,7%,18µM*,39,21µM*
COc1cccc(CNC(=O)C(Cc2ccccc2)NS(=O)(=O)c2ccc3c(c2)CCN3C(C)=O)c1 (stereo unspecified),-2%,.,-4%,-23%,.,-21%
Cc1ccc(-c2nc(=Nc3c(C)cc(C)cc3C)sn2-c2ccccc2)cc1,5.6µM*,.,-29%,2.2µM*,.,5µM*
CC(=O)N1CC(C)Oc2ccc(S(=O)(=O)Nc3ccc(Cl)cn3)cc21 (stereo unspecified),8%,-2%,0%,2%,25,-22%
COc1cc2c(cc1OC)C1C(=O)c3ccc4c(c3OC1CO2)C=CC(C)(C)O4 (stereo unspecified),.,.,.,0.065µM*,.,0.082µM*
CCCC(=O)N1CCC1(C)C(=O)NS(=O)(=O)c1cccc(F)c1 (stereo unspecified),25%,.,2%,-7%,0,?
O=C(N/N=C/c1cn(-c2ccccc2)nc1-c1ccc2c(c1)OCCO2)c1ccncc1,-6%,4%,-13%,-29%,-2,-12%
CCC(=O)NC(=S)NNC(=O)c1ccc(OC)cc1,-18%,3%,2%,22µM*,56,29µM*
CCCCCCN(C(=O)CCCN1C(=O)NC(c2ccc([N+](=O)[O-])cc2)C(C(=O)OCc2ccccc2)=C1C)C(C)C(=O)NCCCC (stereo unspecified),-26%,-5%,-10%,9.2µM*,-63*,12µM*
CCS(=O)(=O)NCc1ccc2c(c1)cc(C)n2C,1%,1%,1%,1%,-19,13%
